From PubChem BioAssay
ERG Ets-DNA blk: ERG Ets/DNA interaction inhibition. P11308. fluorescence polarization, His-ERG Ets domain / labelled DNA. Potency, µM (doses to about 76.9 µM), inactives show at the highest dose FP activity, negative = inhibition, most hits filed as inhibitors. actives 0.028% (n = 370,000); active = well fitted inhibition curve with a large enough effect in the polarisation, with a control signal flat; inconclusive = small, poorly fitted or top-dose-only effect, or effect the other way, or a change in a side signal; inactive = no such curve, though single readings can be large or run the other way; the % refers to the polarisation;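 also: polarization taken with two DNA probes labelled with fluorescein and Texas red; potency is read from the fitted curve at half-maximal effect; % of control where 0% means no effect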
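His-tagged ERG Ets domain (1 uM in the protein solution; 300mM KCl, 50mM Tris-HCl, 1mM EDTA, 1mM DTT, pH 7.5) received compound, then a probe mix of 5 nM fluorescein-DNA and 100nM Texas-615-DNA. Fluorescence polarization was read for both dyes.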
RORg inh: ROR gamma (mouse) transcription inhibition; Drosophila S2 Gal4-RORgamma UAS-luciferase reporter, 20 h; Potency, µM (series often up to 53.6 µM), for the others: at the top dose activity change, negative = inhibition, most hits filed as inhibitors; actives 5.4% (n = 310,000); AID 2551; also: potency is read from the fitted curve at half-maximal effect; % is scaled to controls: 0 for no effect and ±100 for the full control effect; nearly all actives have a fitted effect of over 60% in size
Target sequence (P51450 whole entry, looked up, the tested form may be a part): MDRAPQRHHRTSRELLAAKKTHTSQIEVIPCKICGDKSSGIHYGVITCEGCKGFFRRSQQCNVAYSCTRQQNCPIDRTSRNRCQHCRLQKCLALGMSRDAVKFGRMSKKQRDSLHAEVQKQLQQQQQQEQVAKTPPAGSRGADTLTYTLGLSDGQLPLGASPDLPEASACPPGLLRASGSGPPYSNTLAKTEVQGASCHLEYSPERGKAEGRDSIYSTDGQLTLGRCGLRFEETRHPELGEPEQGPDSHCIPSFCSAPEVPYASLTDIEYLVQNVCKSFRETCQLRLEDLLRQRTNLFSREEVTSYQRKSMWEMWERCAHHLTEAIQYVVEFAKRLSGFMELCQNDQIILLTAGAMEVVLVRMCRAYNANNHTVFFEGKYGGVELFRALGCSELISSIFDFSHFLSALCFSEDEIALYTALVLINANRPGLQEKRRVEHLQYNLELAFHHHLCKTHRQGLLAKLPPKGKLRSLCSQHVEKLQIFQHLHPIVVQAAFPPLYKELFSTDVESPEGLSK
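Using a luciferase readout, inhibitors were identified by reduced reporter activity in Drosophila cells coexpressing a copper-inducible Gal4–ROR gamma fusion and UAS-driven Photinus luciferase, incubated 20 hr after 700 uM copper sulfate.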
Giardia kill: kills Giardia lamblia; Giardia lamblia trophozoite viability; activity change, % at 7.66 µM, hits read low; actives 0.15% (n = 340,000); AID 540267; in the data active = activity change below about -80%; inconclusive = between about -30% and that limit;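 also: parasites exposed to compound for two days anaerobically before the ATP read; % is scaled to controls: 0 for no effect and ±100 for the full control effect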
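Trophozoite viability was measured as ATP-dependent luminescence, read 15-30 min after reagent addition. Before that, parasites at 100 cells/well were exposed to compounds for 48 h, anaerobically, at 37 deg C.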
VP16 counter: Gal4-VP16 reporter inhibition counter-screen. Drosophila S2 Gal4-VP16 UAS-luciferase, luminescence, 20 h. Potency, µM (series often up to 53.6 µM), for inactives: at the top dose activity, negative = inhibition, most hits filed as inhibitors. actives 3.5% (n = 310,000). AID 2546;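 also: Gal4-VP16 expression switched on by copper sulfate through the metallothionein promoter; potency is read from the fitted curve at half-maximal effect; % is scaled to controls: 0 for no effect and ±100 for the full control effect; nearly all actives have a fitted effect of over 50% in size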
a7 integrin act: activates integrin-mediated alleviation for muscular dystrophy; AID 624291; Potency, µM (top dose mostly 38.3 µM), for inactives: at the top dose activation, most hits filed as activators; actives 0.064% (n = 350,000); alpha7betagal myoblasts, beta-gal FDG fluorescence, 48 h;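 also: potency is read from the fitted curve at half-maximal effect; 100% = response of the positive control SU9516; nearly all actives have a fitted effect of over 60% in size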
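Alpha7betagal+/- myoblasts (passage 13) were plated 16-24 hr, then exposed to compounds (1:260 dilution of DMSO stock) for 48 hours at 37C. After MPER lysis, β-galactosidase reporter activity was read as FDG fluorescence (ex 480/em 540) after 30 minutes.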
* hit, by the source's call; ? = inconclusive; . = no result given; [ ] = remark or other dose. Many of the other results were omitted from the sample, so hits are more common in it than they were. Unless noted, calls follow the shape of the dose curve; as a rule, active = well fitted curve in the direction sought with a large enough effect; inconclusive = small, poorly fitted or top-dose-only effect, or another doubt; inactive = no such curve, though single readings can be large; an effect the other way counts as inactive or inconclusive.

SMILES | ERG Ets-DNA blk | RORg inh | Giardia kill | VP16 counter | a7 integrin act
O=C(Cc1ccc(F)cc1)Nc1nc(-c2ccc(F)cc2)cs1 | -1.9% | -3.5% | 0.1 | -22.2% | 2.3%
CC(C)Oc1ccc(Cc2cnc(=S)[nH]c2N)cc1 | 9.3% | 11.2µM* | -18.2 | -23.8% | -16.9%
CCCCC1=NN(C(=O)c2cocc2C)C(O)(C(F)(F)F)C1 (stereo not drawn) | 5.4% | ? | 4.7 | ? | -1.0%
CCCCNC(=S)N/N=C/c1cccc(OCC)c1O | -4.6% | 4.47µM* | -20.6 | 12.6µM* | -2.3%
O=C(NC(=S)Nc1ccc(S(=O)(=O)N2CCCCC2)cc1)c1ccccc1 | 0.8% | 8.91µM* | 7.2 | ? | -19.8%
NC(=O)CC(NC(=O)c1ccccc1)c1ccc(N2CCC(Br)CC2)c([N+](=O)[O-])c1 (stereo not drawn) | -13.2% | ? | -14.3 | 12.6µM* | 2.6%
Cc1ccc(NC2=NC(=S)N(CC#N)C23CCCCC3)cc1 | -3.8% | 17.8µM* | 10.6 | -20.1% | 27.0%
COc1cccc(NC(=O)CCc2nc(-c3ccc(C(C)(C)C)cc3)no2)c1 | -1.3% | . | . | . | .
Cc1ccn(-c2n[nH]c(C)c2[N+](=O)[O-])n1 | 0.1% | 12.6µM* | -7.6 | -5.3% | 2.3%
COc1cccc(OC)c1C(=O)NC(=S)N1CCN(c2ccc(C(F)(F)F)cc2[N+](=O)[O-])CC1 | 10.2% | 7.08µM* | -7.0 | 22.4µM* | 14.0%
CCOc1cc(C2C(C#N)=C(N)SC(N)=C2C#N)ccc1OCCN1CCOCC1 | . | ? | 3.5 | 1.0% | -14.5%
Cc1ccc(-n2cc(C(C)(C)C)[nH]c2=S)cc1 | 0.0% | 2.24µM* | -2.9 | 6.31µM* | -27.5%
CCN1C(=O)[C@H]2[C@H]3[C@H](O)[C@H](O)C/C(=N/O[C@@H]4O[C@H](COC(C)=O)[C@@H](OC(C)=O)[C@H](OC(C)=O)[C@H]4OC(C)=O)[C@@H]3CC[C@@H]2C1=O | . | -20.8%[10 µM] | . | -5.0%[10 µM] | .
Cc1cc(OCCCn2ccnc2)ccc1C(C)C | 9.0% | -35.0% | 0.5 | ? | 11.1%
Cc1ccc(-c2nnc(Sc3nc4ccccc4o3)c3ccccc23)cc1 | 0.7% | 8.91µM* | 27.4 | ? | -47.8%
COc1ccc(NS(=O)(=O)c2ccc(O)c(C(=O)OCC(=O)NC(C)C3CC4CCC3C4)c2)cc1 (stereo not drawn) | 6.7% | ? | -16.0 | -3.7% | -37.4%
COc1ccc(-n2c(CCc3ccccc3)nnc2SCC(=O)c2ccc(Cl)cc2)cc1 | . | 4.1% | -9.3 | ? | -7.8%
O=C(NNc1cc(N2CCOCC2)nc(N2CCOCC2)n1)c1ccc(Cl)c(Cl)c1 | . | 14.1µM* | -15.6 | ? | 4.3%
Cc1cc(C)nc(N/N=C/c2ccccc2OCC(=O)O)n1 | 9.9% | -24.3% | 4.4 | -6.4% | -12.5%
COc1ccc(C(=O)N2CCC[C@@]3(CCN(c4ccccc4)C3)C2)cc1 | . | 25.3% | . | -11.5% | .
CCOc1ccc(-n2ccnc2SCC(=O)Nc2cccc3ccccc23)cc1 | -3.1% | . | . | . | .
C/C(CCN1CCCCc2nc(C)c(C)cc21)=N\OC[C@@H](C)[C@H](OCc1ccccc1)C(C)C | . | 15.1%[10 µM] | . | 6.5%[10 µM] | .
S=c1[nH]nc(-c2ccc(Cl)cc2)n1CCCN1CCOCC1 | 3.4% | 10µM* | -20.6 | -3.0% | -16.5%
O=C(Cn1nnc(-c2ccccc2)n1)N/N=C/c1cc([N+](=O)[O-])ccc1O | -4.6% | -4.4% | -0.7 | -26.0% | 14.2%
Cc1nn(CCCC(=O)Nc2cc(Oc3ccccc3)cc([N+](=O)[O-])c2)c(C)c1[N+](=O)[O-] | -8.2% | 2µM* | -12.3 | ? | -21.9%
SMILES | ERG Ets-DNA blk | RORg inh | Giardia kill | VP16 counter | a7 integrin act
COc1ccc(/C(C)=N/OC/C(O)=C(\C#N)c2nc3ccccc3[nH]2)c(OC)c1 | 6.1% | 20µM* | -13.7 | ? | 10.9%
Cc1ccc(C)c(Cn2c(O)c(N=NC(=S)Nc3ccccc3F)c3ccccc32)c1 | 7.4% | -42.1% | -5.8 | ? | -13.5%
Oc1c(Br)cc(Br)cc1/C=N/n1c(-c2ccccc2)n[nH]c1=S | -4.1% | ? | 4.7 | ? | -13.7%
O=C(NC(=S)Nc1nc2c(s1)CSc1ccccc1-2)c1ccccc1 | -1.8% | 15.8µM* | -2.4 | ? | -4.7%
C/C(=N\Nc1nc(C)cc(-c2ccccc2)n1)c1ccc(C)o1 | 5.8% | 5.01µM* | -20.7 | 10µM* | -4.1%
O=C(Nc1ccc(F)cc1F)c1cncc(Br)c1 | -1.8% | -2.5% | -10.0 | -19.5% | 38.5%
CCOC(=O)/C(=C\c1ccc(OC(F)F)cc1)C1=Nn2c(nnc2-c2ccc(Cl)cc2)SC1 | 4.6% | 6.31µM* | 27.5 | 5.62µM* | -54.4%
